The source of these data is PubChem BioAssay (NCATS).

The target in test [1] is Cytochrome P450 1A2 (Homo sapiens) (UniProt P05177). In words: p450-cyp1a2 (AID 410; calls by dose curve; further: potency means the concentration at half of the fitted maximal effect). In a few lines: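 Inhibition was calculated relative to 57 uM furafylline (full inhibition). The reaction used human CYP1A2 at 20nM with Luciferin-ME at its Km, 100uM, driven by an NADPH-regenerating system for 60 min at room temperature.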
Test [2] deals with Glucocorticoid receptor (Homo sapiens) (UniProt P04150). In words: GR-GFP Redistribution (AID 450;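 active means compounds whose dose series gives a full or clear partial fitted curve of increased nuclear translocation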; further: potency means the concentration at half of the fitted maximal effect). The following applies: U2OS GR-GFP nuclear translocation, laser cytometry, 2 h.
Test [3] shares this target. In words: GR-EFC Redistribution (AID 451; calls by dose curve; further: potency means the concentration at half of the fitted maximal effect). The following applies: CHO-K1 GR-EFC translocation, beta-gal luminescence, 2 h. The method, boiled down:
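Translocation of GR-ED fusion to nuclear EA restores b-gal, read by luminescence after 1 h room-temperature detection. Engineered CHO-K1 biosensor cells, 1,000/well, exposed 2 h at 37 C to titrations up to 46 uM final.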

Test [4] addresses Mitogen-activated protein kinase 10 (Mus musculus) (UniProt Q61831). The test can be described thus: JNK3 AlphaScreen Assay (AID 530; active means well fitted curve in either direction with a large enough effect, not every such curve was filed as active;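 further: kinase came from lysate of stimulated human HepG2 cells; signal reports phosphorylation of biotinylated GST-cJun 1-79 at Ser73 with 10 µM ATP; series mostly up to about 57 µM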). The method, boiled down:
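Room-temperature AlphaScreen kinase assay; pre-activated HepG2 lysate as JNK3 source, biotin-GST-cJun(1-79) substrate, 10 uM ATP, compound 15 min preincubation.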
Background: Alpha assays give light when donor and acceptor beads are brought close together.

The target of test [5] is 3',5'-cyclic-AMP phosphodiesterase 4B (Homo sapiens) (UniProt Q07343). The test can be described thus: qHTS Assay for Inhibitors of PDE-IV (AID 607; active means well fitted activation curve with a large enough effect in the main read-out, with a control signal flat, not every such curve was filed as active). In a few lines:
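ACTOne HEK293 cells carry a modified cAMP-gated CNG channel and express endogenous PDE4; plated 1000 cells/well, compounds up to 22.9 uM final. Membrane-potential dye fluorescence (ex 535/em 590) was read; parental cells received 10 uM forskolin + 100 uM RO 20-1724.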
Background: In qHTS, concentration-response curves come from the screen itself.

In test [6] the target is Cytochrome P450 2C9 (Homo sapiens) (UniProt P11712). The test can be described thus: qHTS Assay for Inhibitors and Substrates of Cytochrome P450 2C9 (AID 883). Further: nearly all actives have a fitted effect of over 60% in size. The method, boiled down: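 Inhibition of CYP2C9 is scored as loss of luminescence, with 57uM sulphaphenazole defining 100% inhibition. Substrate Luciferin-H is used at 100uM, equal to its KM; enzyme at 10nM in 25mM KPO4, 60 min at 37C with NADPH regeneration.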

Test [7] addresses Ubiquitin carboxyl-terminal hydrolase 1 (Homo sapiens) (UniProt O94782). The test can be described thus: Inhibitors of USP1/UAF1: Pilot qHTS (AID 504865).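 Further: rhodamine fluorescence freed from ubiquitin-rhodamine substrate followed over time; top concentration of the series differs between compounds; nearly all actives have a fitted effect of over 35% in size.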 The method, boiled down: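 Enzyme-free wells gave the negative control, while test wells held 1nM USP1/UAF1 preincubated with compound for 15 min at room temperature. Ub-Rho at 150nM final started the reaction, and fluorescence at 480/540 nm was recorded kinetically.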

The target of test [8] is DNA dC->dU-editing enzyme APOBEC-3G (Homo sapiens) (UniProt Q9HC16). In words: qHTS for inhibitors of Vif-A3G interactions: Validation (AID 588379). The method, boiled down: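 HeLa cells stably expressing Vif and A3G-eYFP, 700 cells/well, incubated overnight at 37 deg C, then exposed to compound overnight at 37 deg C. Inhibition of Vif-mediated degradation read as increased yellow fluorescence (Ex 488/Em 500-530) by laser-scanning cytometry.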

Test [9] has as its system Zika virus NS2B-NS3 protease. The test can be described thus: Primary screen GU AMC qHTS for Zika virus inhibitors (AID 1347154). Further: nearly all actives have a fitted effect of over 70% in size. In a few lines:
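Fluorogenic AMC-substrate cleavage by noncovalent NS2B-NS3 protease complex (25 nM, pH 8.0 Tris buffer with Tween 20) followed for 15 minutes at room temperature (~20% conversion). Percent inhibition from ex340/em450 signal change, fitted by 4-parameter Hill equation.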

For test [10], the target named is Cytochrome P450 3A4 (Homo sapiens) (UniProt P08684). In words: qHTS Assay for Inhibitors and Substrates of Cytochrome P450 3A4 (AID 884). Further: nearly all actives have a fitted effect of over 50% in size. Further: potency means the concentration at half of the fitted maximal effect. In a few lines: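 20 nM human CYP3A4 with 25 uM Luciferin-PPXE (at KM) in 200 mM KPO4, preincubated 10 min with compound; NADPH regeneration started a 60 min RT reaction. Luciferin detected by luminescence, normalized to 57 uM ketoconazole as full inhibition.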

For test [11] the target is unchanged. The test can be described thus: qHTS Assay for Activators of Cytochrome P450 3A4 (AID 885). Further: nearly all actives have a fitted effect of over 65% in size. The method, boiled down:
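20nM CYP3A4 + 25uM Luciferin-PPXE (=KM), 200mM KPO4; cpd 10 min RT; NADPH regen, 60 min RT; stop w/ detection buffer, 20 min; luminescence. Normalized to 57 uM ketoconazole.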

Test [12] is described as follows: NCATS anti-infectives library activity on HEK293 viability as a counter-qHTS vs the C. elegans viability qHTS (AID 1745854).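 Further: HEK293 cells exposed to compounds for 24 hr before the viability read.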 In a few lines:
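Cytotoxicity in human HEK293 cells is measured by ATP-dependent CellTiter-Glo luminescence following a 24 hr incubation with titrated library compounds at 37C. Top final concentration is 41.7 uM.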

In test [13] the target is Cytochrome P450 2D6 (Homo sapiens) (UniProt P10635). In words: qHTS Assay for Inhibitors and Substrates of Cytochrome P450 2D6 (AID 891). Further: potency means the concentration at half of the fitted maximal effect; nearly all actives have a fitted effect of over 60% in size. The method, boiled down:
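Human CYP2D6 (5 nM) with 30 uM Luciferin-ME EGE (at Km) in 100 mM KPO4, compound preincubated 10 min, then NADPH regeneration system for 60 min at room temperature. Luciferin read by luminescence; normalized to 1.43 uM quinidine.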

Unmarked numbers belong to inactive results. Records with an inconclusive call do not appear. Activity calls are given as the source filed them. Unless noted, the call rests on the fitted dose curve; in most records, active means well fitted curve in the direction sought with a large enough effect; inconclusive means small, poorly fitted or top-dose-only effect, or another doubt; inactive means no such curve, though single readings can be large; an effect the other way counts as inactive or inconclusive.

DNA dC->dU-editing enzyme APOBEC-3G (Homo sapiens), sequence (Q9HC16 whole entry, looked up): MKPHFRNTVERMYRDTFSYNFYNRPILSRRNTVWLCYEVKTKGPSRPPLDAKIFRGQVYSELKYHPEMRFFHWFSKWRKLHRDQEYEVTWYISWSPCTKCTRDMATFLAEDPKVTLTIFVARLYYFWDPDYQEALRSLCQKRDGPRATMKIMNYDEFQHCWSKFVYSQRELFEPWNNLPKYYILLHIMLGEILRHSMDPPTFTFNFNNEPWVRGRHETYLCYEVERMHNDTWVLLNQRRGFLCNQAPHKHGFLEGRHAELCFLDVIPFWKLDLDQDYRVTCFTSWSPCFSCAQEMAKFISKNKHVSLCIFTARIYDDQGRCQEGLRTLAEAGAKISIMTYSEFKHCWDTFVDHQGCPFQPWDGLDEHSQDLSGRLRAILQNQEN
Cytochrome P450 3A4 (Homo sapiens), sequence (P08684 whole entry, looked up): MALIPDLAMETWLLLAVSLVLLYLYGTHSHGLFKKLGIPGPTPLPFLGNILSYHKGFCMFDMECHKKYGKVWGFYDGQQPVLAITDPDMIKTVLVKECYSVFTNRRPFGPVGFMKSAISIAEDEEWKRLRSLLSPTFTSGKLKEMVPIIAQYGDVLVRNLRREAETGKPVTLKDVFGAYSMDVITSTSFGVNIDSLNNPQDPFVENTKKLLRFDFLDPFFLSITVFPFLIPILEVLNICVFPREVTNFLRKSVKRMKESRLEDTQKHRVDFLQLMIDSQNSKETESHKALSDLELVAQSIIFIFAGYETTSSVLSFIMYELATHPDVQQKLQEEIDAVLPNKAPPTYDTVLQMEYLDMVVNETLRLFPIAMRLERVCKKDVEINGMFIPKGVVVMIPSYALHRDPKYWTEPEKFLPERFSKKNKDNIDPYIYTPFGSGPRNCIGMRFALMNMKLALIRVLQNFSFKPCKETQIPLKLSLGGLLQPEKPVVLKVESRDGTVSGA
Ubiquitin carboxyl-terminal hydrolase 1 (Homo sapiens), sequence (O94782 whole entry, looked up): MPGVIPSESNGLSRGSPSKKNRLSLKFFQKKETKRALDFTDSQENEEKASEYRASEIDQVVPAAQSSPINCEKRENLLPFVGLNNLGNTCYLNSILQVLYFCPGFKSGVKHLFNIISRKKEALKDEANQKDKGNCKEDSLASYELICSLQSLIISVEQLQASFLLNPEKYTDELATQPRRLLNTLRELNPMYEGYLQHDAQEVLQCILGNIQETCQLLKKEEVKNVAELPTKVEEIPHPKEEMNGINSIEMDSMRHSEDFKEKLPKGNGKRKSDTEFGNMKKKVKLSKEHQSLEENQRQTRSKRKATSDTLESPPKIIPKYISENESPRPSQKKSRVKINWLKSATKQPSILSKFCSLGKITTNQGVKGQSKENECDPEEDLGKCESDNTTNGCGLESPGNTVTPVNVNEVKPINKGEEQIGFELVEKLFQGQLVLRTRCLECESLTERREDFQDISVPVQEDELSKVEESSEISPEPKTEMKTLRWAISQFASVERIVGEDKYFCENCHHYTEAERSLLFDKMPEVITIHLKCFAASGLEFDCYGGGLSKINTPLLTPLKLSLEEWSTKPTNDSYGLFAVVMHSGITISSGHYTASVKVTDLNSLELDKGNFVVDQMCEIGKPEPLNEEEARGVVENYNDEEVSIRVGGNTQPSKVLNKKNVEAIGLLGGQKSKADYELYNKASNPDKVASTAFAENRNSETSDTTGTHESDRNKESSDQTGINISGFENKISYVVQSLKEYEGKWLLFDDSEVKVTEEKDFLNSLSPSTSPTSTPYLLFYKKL
Glucocorticoid receptor (Homo sapiens), sequence (P04150 whole entry, looked up): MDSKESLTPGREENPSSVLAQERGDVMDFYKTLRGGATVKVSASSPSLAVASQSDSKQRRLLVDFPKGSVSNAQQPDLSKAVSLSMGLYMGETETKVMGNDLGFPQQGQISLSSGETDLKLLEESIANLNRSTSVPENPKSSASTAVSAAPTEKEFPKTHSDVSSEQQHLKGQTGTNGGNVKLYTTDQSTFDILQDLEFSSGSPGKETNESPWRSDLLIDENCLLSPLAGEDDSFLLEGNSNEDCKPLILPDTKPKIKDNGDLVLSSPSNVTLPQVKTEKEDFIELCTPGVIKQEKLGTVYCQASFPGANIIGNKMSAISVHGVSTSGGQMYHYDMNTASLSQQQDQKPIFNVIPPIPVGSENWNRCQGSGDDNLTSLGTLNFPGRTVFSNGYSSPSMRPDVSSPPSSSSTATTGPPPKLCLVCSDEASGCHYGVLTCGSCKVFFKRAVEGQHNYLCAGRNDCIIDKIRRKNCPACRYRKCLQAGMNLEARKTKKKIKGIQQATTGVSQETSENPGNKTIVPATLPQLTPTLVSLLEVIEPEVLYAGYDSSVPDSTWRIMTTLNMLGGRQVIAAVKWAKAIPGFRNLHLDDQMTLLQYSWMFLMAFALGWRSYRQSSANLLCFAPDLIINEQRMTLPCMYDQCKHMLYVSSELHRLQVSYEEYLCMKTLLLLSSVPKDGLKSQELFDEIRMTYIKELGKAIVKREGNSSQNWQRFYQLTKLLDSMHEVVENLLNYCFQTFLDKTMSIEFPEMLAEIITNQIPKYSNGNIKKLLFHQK
Cytochrome P450 1A2 (Homo sapiens), sequence (P05177 whole entry, looked up): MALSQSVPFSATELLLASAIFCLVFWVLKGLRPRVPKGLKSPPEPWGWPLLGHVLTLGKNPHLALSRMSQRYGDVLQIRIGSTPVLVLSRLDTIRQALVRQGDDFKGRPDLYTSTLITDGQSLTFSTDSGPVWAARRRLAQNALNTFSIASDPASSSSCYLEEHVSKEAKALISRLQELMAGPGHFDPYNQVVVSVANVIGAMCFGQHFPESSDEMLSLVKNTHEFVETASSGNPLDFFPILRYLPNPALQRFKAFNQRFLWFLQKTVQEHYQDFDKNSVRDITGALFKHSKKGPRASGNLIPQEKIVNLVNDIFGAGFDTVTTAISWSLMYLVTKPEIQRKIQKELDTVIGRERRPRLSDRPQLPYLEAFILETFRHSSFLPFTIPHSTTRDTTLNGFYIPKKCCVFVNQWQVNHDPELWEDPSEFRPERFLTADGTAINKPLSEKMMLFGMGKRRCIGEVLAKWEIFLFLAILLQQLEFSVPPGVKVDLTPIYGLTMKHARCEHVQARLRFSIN
3',5'-cyclic-AMP phosphodiesterase 4B (Homo sapiens), sequence (Q07343 whole entry, looked up): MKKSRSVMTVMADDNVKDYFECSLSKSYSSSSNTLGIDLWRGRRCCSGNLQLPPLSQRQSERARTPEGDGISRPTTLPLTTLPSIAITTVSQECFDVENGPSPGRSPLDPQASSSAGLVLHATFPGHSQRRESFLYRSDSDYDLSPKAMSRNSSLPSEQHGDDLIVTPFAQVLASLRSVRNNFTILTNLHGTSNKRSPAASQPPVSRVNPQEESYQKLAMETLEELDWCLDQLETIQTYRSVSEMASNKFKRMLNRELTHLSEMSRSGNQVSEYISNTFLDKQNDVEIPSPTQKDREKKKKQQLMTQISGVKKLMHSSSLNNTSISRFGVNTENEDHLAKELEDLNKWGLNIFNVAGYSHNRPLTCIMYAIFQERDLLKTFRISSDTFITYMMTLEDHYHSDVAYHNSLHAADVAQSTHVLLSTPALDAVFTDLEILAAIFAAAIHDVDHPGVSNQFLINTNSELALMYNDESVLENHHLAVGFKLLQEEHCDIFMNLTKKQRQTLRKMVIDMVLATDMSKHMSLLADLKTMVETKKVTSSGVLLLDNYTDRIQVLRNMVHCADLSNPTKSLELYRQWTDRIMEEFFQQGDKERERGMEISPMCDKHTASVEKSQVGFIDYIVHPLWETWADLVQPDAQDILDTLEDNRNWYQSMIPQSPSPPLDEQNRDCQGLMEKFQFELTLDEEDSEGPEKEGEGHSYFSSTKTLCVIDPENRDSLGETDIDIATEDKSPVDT
Cytochrome P450 2D6 (Homo sapiens), sequence (P10635 whole entry, looked up): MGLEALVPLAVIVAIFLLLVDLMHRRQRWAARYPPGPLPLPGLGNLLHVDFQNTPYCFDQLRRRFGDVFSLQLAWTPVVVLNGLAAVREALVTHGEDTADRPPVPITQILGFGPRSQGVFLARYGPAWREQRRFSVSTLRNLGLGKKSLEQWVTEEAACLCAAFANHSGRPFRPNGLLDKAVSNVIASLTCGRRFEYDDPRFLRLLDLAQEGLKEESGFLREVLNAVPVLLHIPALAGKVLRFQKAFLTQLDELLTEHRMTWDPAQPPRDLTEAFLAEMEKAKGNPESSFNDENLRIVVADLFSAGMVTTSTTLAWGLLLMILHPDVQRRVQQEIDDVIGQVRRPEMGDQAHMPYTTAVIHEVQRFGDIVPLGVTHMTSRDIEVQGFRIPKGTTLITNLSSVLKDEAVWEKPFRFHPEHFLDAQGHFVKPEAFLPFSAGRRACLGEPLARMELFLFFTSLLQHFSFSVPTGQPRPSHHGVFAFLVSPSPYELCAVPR
Cytochrome P450 2C9 (Homo sapiens), sequence (P11712 whole entry, looked up): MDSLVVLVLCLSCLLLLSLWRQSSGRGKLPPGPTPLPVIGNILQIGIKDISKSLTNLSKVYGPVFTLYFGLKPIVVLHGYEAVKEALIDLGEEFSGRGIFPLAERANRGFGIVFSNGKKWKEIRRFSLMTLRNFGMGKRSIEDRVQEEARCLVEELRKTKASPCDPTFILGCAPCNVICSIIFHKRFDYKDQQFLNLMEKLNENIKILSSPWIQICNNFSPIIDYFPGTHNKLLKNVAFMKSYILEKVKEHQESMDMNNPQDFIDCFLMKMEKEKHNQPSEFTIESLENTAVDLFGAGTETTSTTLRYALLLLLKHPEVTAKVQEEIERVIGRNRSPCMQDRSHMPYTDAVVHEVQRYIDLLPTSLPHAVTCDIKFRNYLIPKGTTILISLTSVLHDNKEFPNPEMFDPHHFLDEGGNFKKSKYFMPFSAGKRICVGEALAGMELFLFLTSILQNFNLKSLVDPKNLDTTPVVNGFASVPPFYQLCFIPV

`CCCCN1CCC(CCC(=O)c2cc(Cl)c(N)cc2OC)CC1`: the Potency entry in test [1], in [4], in test [5], in test [6], in test [7] and in test [8] was “inactive” in each case. Further, the Potency entry in test [9] is “inactive”. Also, the Potency in test [2] and in [3] was greater than 46 µM in each case.
Consider `OC[C@H]1O[C@H](n2cnc3c(NC4CCCC4)nc(Cl)nc32)[C@@H](O)[C@@H]1O`, for which the Potency in test [1] is 39.8 µM (active); in test [2] it was greater than 46 µM; in test [3], greater than 46 µM. In addition, the Potency result in test [4], in test [5], in [7], in [8] and in test [9] was “inactive” throughout.
For the compound `CCC(C)(C)N=C(NC#N)Nc1cccnc1`, the Potency was 12.6 µM (active) in [1], greater than 46 µM in [2], greater than 46 µM in test [3] and 5.01 µM (active) in test [10]. In addition, the Potency result in test [5], in [11], in test [7], in test [8] and in test [9] was “inactive” throughout.
Regarding `O=C(/C=C/c1ccccc1)NC(NC(=S)Nc1cccc2cccnc12)C(Cl)(Cl)Cl` (stereo not given), the Potency result in [9] was “inactive”. Also, the result in test [12] was inactive.
Regarding `O=c1[nH]cnc2ccccc12`, the Potency result in test [10] and in test [9] was “inactive” each time. Besides, the outcome in [12] was inactive.
As for `N[C@H](C(=O)O)[C@H](OCc1ccccc1)C(=O)O`, the Potency in test [1] is 31.6 µM (active); in [2], greater than 46 µM; in test [3] it was greater than 46 µM; in [13], 7.94 µM (active). Moreover, the Potency entry in test [4], in test [5], in test [7], in test [8] and in test [9] was “inactive” in each case.
Turning to `OC[C@H]1NC[C@@H](O)[C@@H](O)[C@H]1O`, the Potency result in test [1], in test [4], in test [5], in test [7], in test [8] and in test [9] was “inactive” each time. Also, the Potency in test [2] and in test [3] was greater than 46 µM each time.
`c1ccc2nc(C3=NCCN3)cnc2c1`: the figures for the Potency in test [1], in [2] and in test [3] were 0.398 µM (active), greater than 46 µM and greater than 46 µM, respectively. Further, the Potency entry in test [4], in test [7], in test [8] and in [9] was “inactive” in each case.
